# Mcl-1 Bim block = disrupts Bim peptide binding to human Mcl-1; actives 0.1% (n = 190,000); inhibition, % at 10 µM; Q07820; AID 1009; Bead-based flow cytometry, Bim peptide-Mcl-1 binding; in the data active = inhibition above about 40%;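 note: 0% = no compound tracer wells and 100% = peptide blocker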
# Target sequence (Q07820 whole entry, looked up): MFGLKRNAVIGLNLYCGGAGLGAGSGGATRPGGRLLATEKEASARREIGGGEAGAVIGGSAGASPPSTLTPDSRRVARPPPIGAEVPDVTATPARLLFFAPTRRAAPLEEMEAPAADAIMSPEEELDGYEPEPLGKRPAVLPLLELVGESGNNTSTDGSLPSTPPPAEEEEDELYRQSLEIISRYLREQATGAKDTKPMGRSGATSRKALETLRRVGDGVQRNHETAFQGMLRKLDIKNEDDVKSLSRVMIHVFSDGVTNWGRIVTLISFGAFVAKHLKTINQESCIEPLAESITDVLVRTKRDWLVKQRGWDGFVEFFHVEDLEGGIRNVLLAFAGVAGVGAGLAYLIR
# 14-3-3 Bad PPI = disrupts binding of bovine 14-3-3 zeta to phospho-Bad peptide; P63103; TR-FRET 14-3-3zeta/Dy647-pBad peptide displacement, 1 h; inhibition, % at 21.7 µM; actives 0.71% (n = 220,000); AID 781;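 active = inhibition above about 70%, limit read from the data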;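 note: 0% = full 14-3-3 plus peptide FRET controls and 100% = background without 14-3-3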
# Mcl1 Noxa PPI = Mcl-1/Noxa interaction inhibition. AID 1022. inhibition, % at 21.7 µM. TR-FRET Mcl-1/Noxa peptide binding, 2 h. Q07820. actives 1.5% (n = 220,000);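 active = compounds that cut the protein-peptide binding signal by more than 50% relative to plate controls in a single-dose test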;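 note: His-tagged Mcl-1 with rhodamine Noxa BH3 peptide and terbium anti-His antibody; 0% = Mcl-1 plus Noxa peptide wells and 100% = peptide-only wells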
# eIF4E-4G inh = inhibitors of eIF4E and eIF4G interaction in translation initiation; P63073+Q04637; TR-FRET eIF4E-eIF4GI(517-606) binding, 2 h; inhibition, % at 21.7 µM; actives 0.37% (n = 220,000);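 active = inhibition above about 30%, limit read from the data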;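 note: 0% = full FRET control wells and 100% = background wells lacking eIF4GI fragment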
# MCL1-BIM inh = disrupts human MCL1 binding to BIM-BH3 peptide; Q07820; GST-MCL1 / FITC-Bim-BH3 fluorescence polarization; inhibition, % at 10.9 µM; actives 0.68% (n = 320,000); AID 2057;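 active = inhibition above the mean inhibition of all tested compounds plus 3 SD, set per campaign, cut at about 40% in these data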;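 note: 0% = DMSO wells and 100% = unlabeled Bim-BH3 peptide control; higher means more loss of mP so more displacement of Bim peptide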
# Mcl1-Bid inh = disrupts binding of human Mcl-1 to Bid peptide; inhibition, % at 21.7 µM; AID 1021; actives 0.97% (n = 220,000); TR-FRET Mcl-1/Bid-Dy647 peptide binding, 1536-well; Q07820;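 active = compounds that cut the binding signal by more than half at the single screening dose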;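 note: His-tagged Mcl-1 with europium anti-His antibody binding Bid BH3 peptide; 0% = Mcl-1 plus peptide wells and 100% = peptide-only wells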
# Bcl-xL conf = counter-screen for MCL1 inhibitors: confirmation of human Bcl-xL inhibitors; shares compounds with MCL1-BIM inh; GST-Bcl-xL / FITC-Bim BH3 peptide FP binding; inhibition, % at 10.9 µM; actives 54% (n = 1,700);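 active = inhibition above a cutoff equal to the mean inhibition of all tested compounds plus 3 SD, cut at about 30% in these data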;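 note: 0% = DMSO wells and 100% = unlabeled Bim BH3 control peptide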
# Target sequence (Q07817 whole entry, looked up): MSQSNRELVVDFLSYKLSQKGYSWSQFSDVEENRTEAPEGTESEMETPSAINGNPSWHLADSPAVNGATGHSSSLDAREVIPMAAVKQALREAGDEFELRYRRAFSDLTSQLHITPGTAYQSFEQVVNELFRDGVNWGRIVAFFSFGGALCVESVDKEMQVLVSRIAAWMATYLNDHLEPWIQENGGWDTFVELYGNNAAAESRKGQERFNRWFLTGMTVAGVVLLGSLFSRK
# MCL1 inh confirm = confirmation of human MCL1 and BIM-BH3 interaction inhibitors; GST-MCL1 / FITC-Bim-BH3 fluorescence polarization; shares compounds with MCL1-BIM inh; inhibition, % at 10.9 µM; actives 61% (n = 1,700);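 active = inhibition above the average of all tested compounds plus 3 SD, cut at about 40% in these data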;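 note: 0% = DMSO wells and 100% = unlabeled Bim-BH3 control peptide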
# Active calls of the source: *; x = not tested or not shown; + = active, no number; ! = not active in a repeat; [ ] = dose if it differs, or a comment. In the library only some 2.6% were active in any assay of this set; here they are far more common.
SMILES,Mcl-1 Bim block,14-3-3 Bad PPI,Mcl1 Noxa PPI,eIF4E-4G inh,MCL1-BIM inh,Mcl1-Bid inh,Bcl-xL conf,MCL1 inh confirm
CCOC(=O)C1(C)NC(c2ccc(OC)c(OC)c2)C2C(=O)N(CC)C(=O)C21 (configuration not stated),-1.0,-5.9,5.9,-9.7,-0.6,3.0,x,x
COc1ccc(C(=O)c2sc3nc(C)cc(-c4cccs4)c3c2N)cc1,-2.0,-24.1,-21.6,1.7,x,-42.6,x,x
CC(=O)c1ccc(NC(=O)c2ccc3nc(-c4ccco4)c(-c4ccco4)nc3c2)cc1,10.0,39.8,100.5*,46.7*[fluorescence artefact?],80.2*,97.1*,36.0*,80.7*
N=C1/C(=C\c2ccc(-c3cccc(C(=O)O)c3)o2)C(=O)N=C2SC=C(c3ccccc3)N12,x,94.4*,92.7*,64.7*,40.5*,97.8*,10.0,35.3
O=C(/C=C/c1ccc(Br)o1)OCc1nc2ccsc2c(=O)[nH]1,x,x,x,x,48.7*,x,37.5*,86.5*
COc1cccc2c1C(=O)c1c(O)c3c(c(O)c1C2=O)C[C@@](O)(C(=O)CO)C[C@@H]3O[C@H]1C[C@H](N)[C@@H](O)[C@H](C)O1,x,x,x,x,+,x,+,+
Cn1cnnc1SCc1ccccc1Br,-4.0,-14.0,-5.2,-10.6,-5.1,-22.7,x,x
N#CCN(CC#N)C(=O)C1c2ccccc2Oc2ccccc21,x,x,x,x,+,x,6.0,10.5
O=C(O)C1Cc2c([nH]c3ccccc23)C(c2ccc3c(c2)OCO3)N1 (configuration not stated),0.0,-1.7,8.4,-2.8,58.9*,-32.1,11.7,9.1
O=C(NCCc1ccc(Cl)cc1)c1ccc(Br)s1,x,x,x,x,-2.4,x,x,x
COc1ccc(/C=C2\SC(=S)N(CC(=O)NC3C=CS(=O)(=O)C3)C2=O)cc1 (configuration not stated),x,x,x,x,3.5,x,x,x
O=c1oc2ccccc2nc1/C=C(O)/C=C\c1ccccc1,-3.0,-2.5,1.9,3.0,69.0*,-6.3,-40.2,-94.0
CN(C)S(=O)(=O)c1ccc2c(c1)Cc1cc(S(=O)(=O)N(C)C)ccc1-2,x,x,x,x,3.2,x,x,x
COc1ccc(C(c2nnnn2C(C)(C)C)N2CCN(c3nc4ccccc4s3)CC2)cc1 (configuration not stated),-3.0,3.1,10.9,-1.5,x,8.0,x,x
COc1cccc(OC)c1OCCN1CCN(C(c2ccccc2)c2ccccc2)CC1,x,x,x,x,7.3,x,x,x
Cc1cc(/C=C2\SC(=S)N(C)C2=O)c(C)n1-c1ccc(O)cc1,x,-5.6,-8.4,2.7,-39.0,-51.0,x,x
CCN(CC(=O)Nc1c(F)cccc1F)C(=O)C1CCN(C(=O)Nc2ccccc2)CC1,x,x,x,x,-15.9,x,x,x
CCN1CCc2nc3sc(C(=O)Nc4cccnc4Cl)c(N)c3cc2C1,x,x,x,x,53.9*,x,10.0,-3.1
COc1cc(OC)c(-c2c3cc(O)c(=O)cc-3oc3cc(O)c(O)cc23)cc1OC,x,-2.7,-70.2,3.8,-43.8,-85.2,x,x
COc1cccc(-c2ccc3c(N)c(C(=O)NC4CC4)sc3n2)c1,x,0.2,21.5,-2.5,3.0,-25.6,x,x
O=C(O)c1ccc2c3c(ncnc13)-c1ccccc1C2=O,-4.0,19.2,22.5,4.6,74.5*,13.2,121.3*,141.8*
CCc1ccc(C2NC(=S)NC3=C2C(=O)CC(C)(C)C3)cc1 (configuration not stated),-2.0,-3.7,-2.2,4.5,5.3,-34.2,x,x
Cc1cccc(CCN(C(=O)c2csnn2)C(C(=O)NC2CCCC2)c2ccco2)c1 (configuration not stated),x,x,x,x,4.0,x,x,x
CCc1cccc2sc(N3CCN(C(=O)c4ccc([N+](=O)[O-])o4)CC3)nc12,x,x,x,x,-1.7,x,x,x
CCN(CC)C(=O)CSc1nnc(-c2ccccn2)n1Cc1ccccc1,x,2.2,14.8,-8.7,9.7,-21.5,x,x
SMILES,Mcl-1 Bim block,14-3-3 Bad PPI,Mcl1 Noxa PPI,eIF4E-4G inh,MCL1-BIM inh,Mcl1-Bid inh,Bcl-xL conf,MCL1 inh confirm
Oc1oc(-c2ccccc2)nc1C=Nc1ccccc1,0.0,11.9,22.7,-1.2,9.6,-17.6,x,x
CCCCNC(=O)c1ccc2nc(-c3ccco3)c(-c3ccco3)nc2c1,3.0,0.7,93.1*,7.9,59.5*,-5.1,25.4,34.7
O=C(N/N=C/c1cccs1)c1ccc(-n2cccc2)cc1,-1.0,-6.5,26.3,1.2,9.9,-32.7,x,x
Brc1ccc(-c2cn3nc4c(nc3n2)CCCC4)cc1,-1.0,-4.6,10.8,0.0,79.5*,5.6,44.9*,44.5*
CCOC(=O)c1cc(C#N)c(SCC(N)=O)[nH]c1=O,x,30.3,2.7,10.7,37.8,25.8,x,x
Cc1ccc(S(=O)(=O)c2nc(Cc3ccccc3)oc2N2CCOCC2)cc1,x,x,x,x,58.5*,x,14.0,79.2*
N#C/C(=C\c1ccc2c(c1)OCO2)C(N)=S,x,-6.0,-13.2,-2.3,10.2,-40.8,x,x
CCCCC1=CC2=C(c3ccco3)C(=O)C(C)(OC(=O)c3ccc(OC)cc3)C(=O)C2=CN1CC(C)C (configuration not stated),x,-1.3,-31.5,-3.8,12.9,-90.7,x,x
O=C(NCc1ccccc1)c1ccc2nc(-c3ccco3)c(-c3ccco3)nc2c1,4.0,-6.2,101.7*,13.1,81.2*,11.8,42.5*,69.4*
CCS(=O)(=O)NCc1ccc2[nH]c3c(c2c1)CCCC3,-3.0,-6.5,2.8,-0.7,72.6*,-40.2,48.5*,69.6*
CCOC(=O)c1ccc(NC(=O)[C@@H](NC(N)=O)C(C)C)cc1,x,-1.4,-3.9,-11.5,119.8*,-36.8,-0.1,-1.7
CC(=O)N1CCc2c(sc(NC(=O)C3CCCN3S(=O)(=O)c3cccs3)c2C(N)=O)C1 (configuration not stated),x,x,x,x,64.2*,x,66.8*,76.0*
O=C(Nc1ccccc1)c1ccc2nc(-c3ccco3)c(-c3ccco3)nc2c1,13.0,-5.8,100.9*,-0.2,40.0*,32.2,29.9,46.6*
O=C(CN1CCN(c2ncccn2)CC1)N1CCCC1,-3.0,24.6,23.5,-1.4,-10.8,-18.2,x,x
O=C1/C(=C/c2cccc(Cl)c2)CSc2sccc21,x,-4.7,7.4,-5.0,56.2*,-6.3,8.9,4.8
O=C(O)CC1S/C(=N/N=C/c2ccc(-c3ccc(Cl)c([N+](=O)[O-])c3)o2)NC1=O (configuration not stated),0.0,-11.3,24.3,1.1,40.7*,-56.6,11.8,37.2
CCOC(=O)CN(C(=O)CNC(=O)c1ccco1)C(C(=O)NC1CCCCC1)c1cccs1 (configuration not stated),-4.0,-8.1,-2.0,5.5,92.0*,0.8,46.2*,52.3*
Nc1ccc(C(=O)N/N=C\c2cc(N=Nc3cccc4ccccc34)ccc2O)cc1,0.0,76.8*[fluorescence artefact?],x,-35.8,65.8*,65.4*,11.6,71.8*
O=C1c2cccc3c(O)ccc(c23)C(=O)N1c1ccc(Cl)cc1,x,x,x,x,+,x,+,+
CC(C)c1ccc(C2C3CSCC=C3C(C#N)=C(N)C2(C#N)C#N)cc1 (configuration not stated),-1.0,9.2,13.7,8.0,-12.8,-28.4,x,x
